The record followed here is PubChem BioAssay (NCATS).

The target of experiment [1] is Cytochrome P450 2D6 (Homo sapiens) (UniProt P10635). Nature of the experiment: Cytochrome P450 family 2 subfamily D member 6 (CYP2D6) small molecule antagonists: luciferase biochemical (cell-free) qHTS assay (AID 1645840; active means well fitted curve in the direction sought with a large enough effect in the repeat runs; an effect the other way counts as inactive or inconclusive; further: nearly all actives have a fitted effect of over 55% in size; further: potency means the concentration at half of the fitted maximal effect; on activity change, negative = inhibition: on the % scale 0 is the no-effect control and ±100 the full control effect). The essentials: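 P450-Glo luminescent screen: recombinant CYP2D6 enzyme–proluciferin substrate mix preincubated with compound 10 min at room temperature, then NADPH regeneration added for 1 h at room temperature. Detection reagent added for 20 min; luciferin light read as relative luminescence units.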
Chain of Cytochrome P450 2D6 (Homo sapiens) (P10635 whole entry, looked up): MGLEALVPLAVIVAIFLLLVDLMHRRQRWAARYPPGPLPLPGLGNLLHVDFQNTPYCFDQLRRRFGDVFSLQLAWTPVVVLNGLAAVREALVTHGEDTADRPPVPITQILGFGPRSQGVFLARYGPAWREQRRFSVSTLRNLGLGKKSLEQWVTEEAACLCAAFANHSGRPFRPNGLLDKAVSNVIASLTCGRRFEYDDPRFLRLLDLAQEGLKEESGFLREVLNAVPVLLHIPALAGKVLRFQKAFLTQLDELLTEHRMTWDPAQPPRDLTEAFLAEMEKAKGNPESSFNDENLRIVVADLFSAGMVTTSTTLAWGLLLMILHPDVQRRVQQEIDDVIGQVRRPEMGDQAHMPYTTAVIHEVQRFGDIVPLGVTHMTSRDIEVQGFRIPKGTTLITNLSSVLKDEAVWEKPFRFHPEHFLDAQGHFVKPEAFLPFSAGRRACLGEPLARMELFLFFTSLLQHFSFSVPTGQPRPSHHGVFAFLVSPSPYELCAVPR
(In general: qHTS replaces the single test concentration by a dilution series.)

The target in experiment [2] is Catechol O-methyltransferase (Homo sapiens) (UniProt P21964). Nature of the experiment: Confirmatory Screen for Target Class Profiling of Small Molecule Inhibitors of Methyltransferases (AID 1745852). On activity change, negative = inhibition: on the % scale 0 is the no-effect control and ±100 the full control effect. To be noted: MTase-Glo luminescence, SAH detection, recombinant enzyme; measured here: COMT max response; stronger effect = lower value.
Chain of Catechol O-methyltransferase (Homo sapiens) (P21964 whole entry, looked up): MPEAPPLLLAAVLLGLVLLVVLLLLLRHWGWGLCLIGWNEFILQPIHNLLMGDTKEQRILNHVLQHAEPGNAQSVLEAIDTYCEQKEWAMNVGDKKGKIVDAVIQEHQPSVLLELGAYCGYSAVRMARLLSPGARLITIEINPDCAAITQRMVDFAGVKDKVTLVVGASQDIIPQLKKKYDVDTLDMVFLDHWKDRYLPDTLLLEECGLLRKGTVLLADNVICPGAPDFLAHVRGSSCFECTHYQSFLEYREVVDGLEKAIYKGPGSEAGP
The target of experiment [3] is Guanidinoacetate N-methyltransferase (Homo sapiens) (UniProt Q14353). Described as above. As to conditions: MTase-Glo luminescence, SAH detection, recombinant enzyme; activity change, negative = inhibition: at 57.3 µM (top of the series) unless noted.
Experiment [4] has as its target Nicotinamide N-methyltransferase (Homo sapiens) (UniProt P40261). The experiment is described as above. As to conditions: MTase-Glo luminescence, SAH detection, recombinant enzyme; measured here: NNMT max response; stronger effect = lower value.
Experiment [5] has as its target Phenylethanolamine N-methyltransferase (Homo sapiens) (UniProt P11086). The description is as above. As to conditions: MTase-Glo luminescence, SAH detection, recombinant enzyme; measured here: PNMT max response; stronger effect = lower value.
The target of experiment [6] is Calcium and integrin-binding protein 1 (Homo sapiens) (UniProt Q99828). Nature of the experiment: Primary qHTS for Identification of Calcium Integrin Binding Protein 1 (CIB1) Competitor (AID 1508620).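 Further: GST tagged CIB1 binding a fluorescein labelled alphaIIb integrin peptide tracer; top concentration of the series differs between compounds; on the % scale 0 is the no-effect control and ±100 the full control effect.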 The method in brief: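 Fluorescence polarization competition: CIB1-GST (1 uM final) preincubated with compound 15 min at room temperature, then FITC-labeled alphaIIb peptide (100 nM final) added for another 15 min. Polarization read at Ex 480/Em 540.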
Chain of Calcium and integrin-binding protein 1 (Homo sapiens) (Q99828 whole entry, looked up): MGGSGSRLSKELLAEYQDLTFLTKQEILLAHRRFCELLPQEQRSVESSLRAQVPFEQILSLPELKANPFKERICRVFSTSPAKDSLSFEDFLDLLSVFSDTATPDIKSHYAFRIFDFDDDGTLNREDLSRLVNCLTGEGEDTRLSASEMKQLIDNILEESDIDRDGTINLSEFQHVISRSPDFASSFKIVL

In experiment [7] the target is Cytochrome P450 2C9 (Homo sapiens) (UniProt P11712). Nature of the experiment: Cytochrome P450 family 2 subfamily C member 9 (CYP2C9) small molecule antagonists: luciferase biochemical (cell-free) qHTS assay (AID 1645842; active means well fitted curve in the direction sought with a large enough effect in the repeat runs; an effect the other way counts as inactive or inconclusive; further: nearly all actives have a fitted effect of over 55% in size; further: potency means the concentration at half of the fitted maximal effect; on activity change, negative = inhibition: on the % scale 0 is the no-effect control and ±100 the full control effect). The method in brief: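 Luminescence, after 20 min with luciferin detection reagent, reflected CYP2C9 turnover during a 1 h NADPH-driven reaction at 37C. Enzyme-substrate mix contained 0.4% bovine serum albumin and was preincubated with compound 10 min at room temperature.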
Chain of Cytochrome P450 2C9 (Homo sapiens) (P11712 whole entry, looked up): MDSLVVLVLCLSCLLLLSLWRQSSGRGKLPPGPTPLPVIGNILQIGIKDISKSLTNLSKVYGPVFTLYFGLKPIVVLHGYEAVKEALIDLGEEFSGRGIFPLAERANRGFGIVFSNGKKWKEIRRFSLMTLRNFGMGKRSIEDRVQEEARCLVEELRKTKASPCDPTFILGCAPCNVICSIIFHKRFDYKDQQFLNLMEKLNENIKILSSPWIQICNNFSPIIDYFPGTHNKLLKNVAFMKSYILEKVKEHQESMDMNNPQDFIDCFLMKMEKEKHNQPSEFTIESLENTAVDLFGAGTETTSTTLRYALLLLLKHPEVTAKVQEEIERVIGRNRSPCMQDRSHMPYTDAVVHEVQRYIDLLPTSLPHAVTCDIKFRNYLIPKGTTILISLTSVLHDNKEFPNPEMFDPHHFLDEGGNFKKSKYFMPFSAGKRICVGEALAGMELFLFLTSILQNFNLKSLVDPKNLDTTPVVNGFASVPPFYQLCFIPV

A short description of experiment [8]: Primary qHTS for inhibitors of nuclear receptor binding SET domain protein 2 (NSD2) in an isogenic RCH-ACV NSD2 p.E1099K mutant (9B) (AID 1645876). Further: on the % scale 0 is the no-effect control and ±100 the full control effect; nearly all actives have a fitted effect of over 70% in size.
The nature of experiment [9]: Primary qHTS for inhibitors of nuclear receptor binding SET domain protein 2 (NSD2) in an RCH-ACV wild type WT cells (2C) (AID 1645877). Further: nearly all actives have a fitted effect of over 70% in size.

Results filed as inconclusive are left out. The source made the active and inactive calls. Unless noted, the call rests on the fitted dose curve; in most records, active means well fitted curve in the direction sought with a large enough effect; inconclusive means small, poorly fitted or top-dose-only effect, or another doubt; inactive means no such curve, though single readings can be large; an effect the other way counts as inactive or inconclusive.

Chain of Nicotinamide N-methyltransferase (Homo sapiens) (P40261 whole entry, looked up): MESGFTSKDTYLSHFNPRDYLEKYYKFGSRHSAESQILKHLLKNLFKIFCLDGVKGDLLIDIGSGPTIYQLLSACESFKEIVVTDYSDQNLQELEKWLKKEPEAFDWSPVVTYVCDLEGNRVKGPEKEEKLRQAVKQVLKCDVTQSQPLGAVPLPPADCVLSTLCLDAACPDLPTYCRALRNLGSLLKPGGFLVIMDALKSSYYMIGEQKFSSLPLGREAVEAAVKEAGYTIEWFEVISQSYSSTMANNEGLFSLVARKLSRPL
Chain of Phenylethanolamine N-methyltransferase (Homo sapiens) (P11086 whole entry, looked up): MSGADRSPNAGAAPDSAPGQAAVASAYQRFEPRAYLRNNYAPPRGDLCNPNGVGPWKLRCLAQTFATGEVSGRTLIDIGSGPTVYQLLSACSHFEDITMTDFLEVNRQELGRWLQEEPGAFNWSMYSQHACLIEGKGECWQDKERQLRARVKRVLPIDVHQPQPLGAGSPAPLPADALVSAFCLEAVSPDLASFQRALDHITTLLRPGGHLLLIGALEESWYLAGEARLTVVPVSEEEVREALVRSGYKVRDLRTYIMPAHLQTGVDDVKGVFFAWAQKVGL

Regarding `Cc1c(Cc2ccc3ccccc3n2)c2cc(F)ccc2n1CC(=O)O`, in [1], the Potency result is “inactive”.
Turning to `COc1ccc(CC(NC(C)=O)C(=O)O)cc1` (stereo not drawn), the results for the activity in [2], in [4] and in experiment [5] were -71.7%, 1.04% and -0.971%, respectively. Also, in experiment [3], the activity change, negative = inhibition was 0%.
As for `CC(=O)NC(Cc1c[nH]c2ccccc(=O)c12)C(=O)O` (stereo not drawn), the activity in experiment [2] was -73.7%; in experiment [4], 3.04%; in [5], -0.114%. Also, the activity change, negative = inhibition in experiment [3] turned out to be 0%.
With `CCCCNc1nc(N)c2[nH]c(=O)n(Cc3ccc(OCCN(C)C)nc3)c2n1`, the Potency entry in [6], in [1], in experiment [7], in experiment [8] and in experiment [9] was “inactive” each time.
Take `N[C@@H](CCNCc1ccc(Cl)cc1)C(=O)N1CCCCC1`: the Potency entry in experiment [6], in [7], in experiment [8] and in experiment [9] was “inactive” each time. The Potency in experiment [1] is 10.7 µM (active).
For the compound `N#Cc1cc(-c2n[nH]c(-c3ccncc3)n2)ccn1`, the Potency entry in experiment [6], in experiment [1], in [8] and in experiment [9] was “inactive” in each case. Besides, the Potency in experiment [7] is 1.51 µM (active).
On to `Cc1ccc2nc(NC(=O)CSc3nc4c(c(=O)n3-c3ccc(F)cc3)SCC4)sc2c1`, for which the Potency entry in experiment [6], in [1], in [8] and in [9] was “inactive” each time. Moreover, the Potency in experiment [7] was 3.38 µM (active).
With `CCCCOc1nc(N)c2c(n1)N(Cc1cccc(CN3CCCC3)c1)CC(=O)N2`, the Potency result in experiment [6], in [7], in [8] and in [9] was “inactive” throughout. Moreover, the Potency in experiment [1] was 3.38 µM (active).
As for `O=[N+]([O-])c1cc(Cl)ccc1S(=O)(=O)N1CCN(Cc2ccccc2)CC1`, the Potency entry in experiment [6], in experiment [7], in experiment [8] and in experiment [9] was “inactive” in each case. Moreover, the Potency in experiment [1] was 0.756 µM (active).
As for `CCCC(C(=O)O)c1c(C)nc2ccc(Cl)cc2c1-c1ccccc1` (stereo not drawn), the Potency result in experiment [6], in experiment [1], in experiment [8] and in experiment [9] was “inactive” throughout. Besides, the Potency in experiment [7] was 21.3 µM (active).
For the compound `C[C@@H](NC(=O)c1cc(C(=O)N[C@@H](Cc2ccccc2)[C@H](O)CNC2CC2)cc(N(C)S(C)(=O)=O)c1)c1ccccc1`, the Potency entry in [6] and in experiment [8] was “inactive” in each case. Besides, the Potency was 4.77 µM (active) in experiment [1] and 4.25 µM (active) in experiment [7].
